Assay results: PubChem BioAssay (Tox21)
Inconclusive results are not listed. Active and inactive are the calls of the source. Unless noted, the call rests on the fitted dose curve; in most records, active means well fitted curve in the direction sought with a large enough effect in the repeat runs; inconclusive means weak or mixed curves; inactive means no such curve, though single readings can be large; an effect the other way counts as inactive or inconclusive.

Experiments:
[1] = biological target: Thyrotropin receptor (Homo sapiens) (UniProt P16473); assay: qHTS assay to identify small molecule agonists of the thyroid stimulating hormone receptor (TSHR) signaling pathway (AID 1224843; calls by dose curve; further: nearly all actives have a fitted effect of over 45% in size)
Thyrotropin receptor (Homo sapiens), sequence (P16473 whole entry, looked up): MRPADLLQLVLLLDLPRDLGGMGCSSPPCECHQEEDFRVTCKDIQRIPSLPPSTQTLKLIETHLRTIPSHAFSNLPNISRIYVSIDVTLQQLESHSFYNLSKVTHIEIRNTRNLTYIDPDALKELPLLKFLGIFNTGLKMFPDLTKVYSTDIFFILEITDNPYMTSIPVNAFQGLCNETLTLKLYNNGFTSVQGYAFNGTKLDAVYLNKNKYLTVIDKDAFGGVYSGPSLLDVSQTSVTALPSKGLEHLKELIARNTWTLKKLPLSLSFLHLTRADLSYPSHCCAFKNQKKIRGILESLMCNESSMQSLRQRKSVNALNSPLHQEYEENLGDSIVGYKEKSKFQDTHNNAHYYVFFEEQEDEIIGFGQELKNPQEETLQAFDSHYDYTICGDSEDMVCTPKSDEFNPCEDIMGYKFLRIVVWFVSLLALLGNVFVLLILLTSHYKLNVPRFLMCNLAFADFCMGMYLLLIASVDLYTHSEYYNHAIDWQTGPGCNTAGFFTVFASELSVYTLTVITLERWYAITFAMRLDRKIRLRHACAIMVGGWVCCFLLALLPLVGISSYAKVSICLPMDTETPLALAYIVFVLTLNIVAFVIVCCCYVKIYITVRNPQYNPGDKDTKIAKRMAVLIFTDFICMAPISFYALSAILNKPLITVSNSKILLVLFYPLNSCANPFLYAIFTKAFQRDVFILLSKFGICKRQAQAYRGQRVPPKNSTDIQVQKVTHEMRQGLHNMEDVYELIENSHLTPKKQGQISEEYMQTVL
Summary of the method: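 HEK293/TSHR, 800 cells/well; cpd 30 min RT; add cAMP-d2 + anti-cAMP-cryptate, 1 h RT; fluorescence read on plate reader. 15-pt titration, n=3.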

[2] = qHTS assay to identify small molecule agonists of the hypoxia (HIF-1) signaling pathway - cell viability counter screen (AID 1224844; calls by dose curve; further: nearly all actives have a fitted effect of over 50% in size)
Summary of the method: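 Same wells as the HIF-1 reporter screen; ME-180 cells carrying HRE-bla, 17 hr treatment at 37C; CellTiter-Glo luminescence read after 30 min at room temperature.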

[3] = qHTS assay to identify small molecule agonists of H2AX - cell viability counter screen (AID 1224847; calls by dose curve; further: nearly all actives have a fitted effect of over 30% in size; further: potency means the concentration at half of the fitted maximal effect; on activity change, negative = cytotoxicity: top concentration of the series differs between compounds)
Summary of the method: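 Cells plated first: CHO-K1, 1000 per well in 10% FBS medium, incubated overnight at 37C. Then 15-point compound titration added (final DMSO 0.76%) for 3 hr. Finally CellTiter-Glo added and luminescence read.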

[4] = qHTS RealTime-Glo MT Cell Viability Assay in HepG2 cells - 24 hour (AID 1224867); further: nearly all actives have a fitted effect of over 50% in size
Summary of the method: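 Cell number in HepG2 cultures estimated from NanoLuc luminescence generated by metabolic reduction of a prosubstrate by living cells. The homogeneous, nonlytic format allowed repeated reads at 0, 8, 16, 24, 32 and 40 h of compound exposure.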

[5] = qHTS RealTime-Glo MT Cell Viability Assay in HEK293 cells - 32 hour (AID 1224868); further: nearly all actives have a fitted effect of over 50% in size; further: potency means the concentration at half of the fitted maximal effect; on activity change, negative = cytotoxic: top concentration of the series differs between compounds
Summary of the method: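 Homogeneous bioluminescent viability format in HEK293 cells (600 cells/well). Following 5 h at 37 C/5% CO2, 23 nL compound was pintooled; the signal was measured repeatedly during 40 h incubation.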

[6] = A CellTox Green Cytotoxicity Assay to monitor cytotoxicity in HEK293 cells - 0 hour (AID 1224869); further: nearly all actives have a fitted effect of over 50% in size
Summary of the method: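 Homogeneous no-lysis format: HEK293 cell suspension mixed with CellTox Green reagent, seeded, incubated 5 h at 37 C/5% CO2, then dosed by pintool with compound in DMSO.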

[7] = qHTS assay to identify small molecule agonists of H2AX (AID 1224845; active means well fitted activation curve with a large enough effect in the signal ratio in the repeat runs, not every such curve was filed as active; the % refers to the signal ratio)
Summary of the method: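 Wild-type CHO-K1 cells, plated overnight, exposed 3hr at 37C to 15 concentrations (0.76% DMSO final). Lysed, then HTRF anti-pH2AX (S139) cryptate and anti-H2AX-d2 antibodies, 24 hr room temperature; 665/620 nm emission read.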

[8] = qHTS assay to identify small molecule agonists of the hypoxia (HIF-1) signaling pathway (AID 1224846; active means well fitted activation curve with a large enough effect in the signal ratio in the repeat runs, not every such curve was filed as active; the % refers to the signal ratio)
Summary of the method: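 In ME-180 cells bearing an HRE-bla construct, 17 h treatment with DMSO-dissolved compounds at 37C was followed by CCF4-AM loading to quantify reporter induction.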

[9] = qHTS assay to identify small molecule antagonists of the estrogen related receptor (ERR) signaling pathway from Tox21 library (AID 1224848); further: nearly all actives have a fitted effect of over 50% in size
Summary of the method: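 Compounds dissolved in DMSO are pin-transferred onto ERR reporter cells (2,000 per well) that have settled for 6 h at 37 C. Plates then incubate 18 h at 37 C before ONE-Glo luciferase reagent and a luminescence read 30 min later.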

[10] = qHTS assay to identify small molecule agonists of the estrogen related receptor (ERR) signaling pathway from Tox21 library (AID 1224849; calls by dose curve; further: nearly all actives have a fitted effect of over 15% in size); conditions: ERR reporter cell line, ONE-Glo luciferase, 18 h; at 92.4 µM (top of the series) unless noted
Summary of the method: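 Reporter cells (ERR, NTP source) treated with Tox21 10K compounds 18 h, 37 C. Readout: ONE-Glo luminescence, 30 min RT.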
On the % scale 0 is the no-effect control and ±100 the full control effect.

NC(=O)c1ncn([C@@H]2O[C@H](CO)[C@@H](O)[C@H]2O)c1O
inactive: outcome [1] | Potency [2] | Potency [3] | outcome [4] | Potency [5] | Potency [6]

Oc1ccc2c(c1)OC[C@@H](N1CCC(O)(c3ccc(F)cc3)CC1)[C@H]2O
active: activity change, positive = activation [10] 111% [at 42.5 µM]
inactive: Potency [2] | outcome [7] | outcome [8] | Potency [3] | Potency [9] | Potency [5] | Potency [6]

C1C2OC2C2C1C1CC2C2OC12 (centres undefined)
inactive: Potency [2] | outcome [7] | outcome [8] | Potency [3] | outcome [4] | Potency [5] | Potency [6]

Nc1ccc2cc(S(=O)(=O)O)ccc2c1
inactive: outcome [1] | Potency [2] | outcome [8] | Potency [5] | Potency [6]

C=C[Si](OC)(OC)OC
inactive: Potency [2] | outcome [7] | outcome [8] | Potency [3] | outcome [4] | Potency [5] | Potency [6]

CO[Si](CCCNCCC[Si](OC)(OC)OC)(OC)OC
inactive: outcome [1] | Potency [2] | outcome [8] | outcome [4] | Potency [5] | Potency [6]

C[N+](C)(C)CC[N+]1(C)Cc2c(Cl)c(Cl)c(Cl)c(Cl)c2C1
inactive: outcome [1] | Potency [2] | outcome [8] | Potency [5] | Potency [6]

Cc1nccn1CC1CCc2c(c3ccccc3n2C)C1=O (centres undefined)
inactive: outcome [1] | Potency [2] | Potency [3] | Potency [5] | Potency [6]

FC(F)(F)C(F)(F)C(F)(F)C(F)(F)C(F)(F)C(F)(F)C(F)(F)C(F)(F)C(F)(F)C(F)(F)F
inactive: activation [1] 1.03% [at 8.39 µM] | activity change, negative = cytotoxicity [2] -0.544% [at 6.97 µM] | activation [8] -1.11% [at 7.01 µM] | activity change, negative = cytotoxicity [3] 0.329% [at 14 µM] | activity change, negative = cytotoxicity [4] -0.167% [at 6.97 µM] | activity change, negative = cytotoxic [5] -3.25% [at 6.97 µM] | cytotoxicity [6] -6.11% [at 6.97 µM]

C=C(C)C(=O)NCCC[N+](C)(C)C
inactive: outcome [1] | Potency [2] | outcome [8] | Potency [3] | Potency [5] | Potency [6]

O=c1[nH]c2ccccc2c(=O)n1CCCl
inactive: outcome [1] | Potency [2] | outcome [8] | Potency [9] | activity change, positive = activation [10] -3.42% [at 42.5 µM] | outcome [4] | Potency [5] | Potency [6]

Oc1cc(O)c2c(c1)O[C@H](c1ccc(O)c(O)c1)[C@H](O)C2
inactive: outcome [1] | Potency [3] | outcome [4] | Potency [5] | Potency [6]

CCCCCCCCCCCl
inactive: Potency [2] | outcome [7] | outcome [8] | Potency [3] | Potency [9] | activity change, positive = activation [10] 0.564% | outcome [4] | Potency [5] | Potency [6]

COC(=O)C1=C(C)NC(C)=C(C(=O)OCC(C)=O)C1c1ccccc1[N+](=O)[O-] (centres undefined)
inactive: Potency [2] | outcome [7] | outcome [8] | Potency [3] | Potency [9] | activity change, positive = activation [10] -8.69% [at 42.5 µM] | outcome [4] | Potency [5] | Potency [6]

NCC[C@H](O)C(=O)N[C@@H]1C[C@H](N)[C@@H](O[C@H]2O[C@H](CN)[C@@H](O)[C@H](O)[C@H]2O)[C@H](O)[C@H]1O[C@H]1O[C@H](CO)[C@@H](O)[C@H](N)[C@H]1O
inactive: activation [1] -3.02% [at 0.349 µM] | activity change, negative = cytotoxicity [2] 3.37% [at 0.29 µM] | activity change, negative = cytotoxicity [3] 2.46% [at 0.582 µM] | activity change, negative = cytotoxicity [4] 1.55% [at 0.29 µM] | activity change, negative = cytotoxic [5] 4.99% [at 0.29 µM] | cytotoxicity [6] -5.15% [at 0.29 µM]

CC(C)COC(=O)c1ccccc1O
inactive: outcome [1] | Potency [2] | outcome [8] | outcome [4] | Potency [5] | Potency [6]

CN1[C@@H]2CC[C@H]1CC(NC(=O)n1c(=O)[nH]c3ccccc31)C2 (some centres undefined)
inactive: Potency [2] | outcome [7] | outcome [8] | Potency [3] | Potency [9] | activity change, positive = activation [10] 7.7% [at 42.5 µM] | outcome [4] | Potency [5] | Potency [6]

CC(C)(C)OC(=O)N1C[C@@H](F)C[C@H]1C(=O)O
inactive: outcome [1] | Potency [2] | outcome [8] | Potency [3] | Potency [5] | Potency [6]

COc1cc(C(=O)N2CCOCC2)cc(OC)c1OC
inactive: Potency [2] | outcome [7] | outcome [8] | outcome [4] | Potency [5] | Potency [6]

C=C(C)[C@H]1CC=C(C)CC1
inactive: Potency [2] | outcome [7] | outcome [8] | Potency [3] | Potency [5] | Potency [6]

O=c1[nH]c(=O)n([C@H]2O[C@H](CO)[C@@H](O)[C@@H]2O)cc1/C=C\Br
inactive: Potency [2] | outcome [8] | Potency [3] | outcome [4] | Potency [5] | Potency [6]

CC(C)c1cccc(C(C)C)c1N
inactive: Potency [2] | outcome [7] | outcome [8] | Potency [9] | activity change, positive = activation [10] 0.341% | outcome [4] | Potency [5] | Potency [6]

Cc1cc(C)c(NC(=O)CN(CC(=O)O)CC(=O)O)c(C)c1Br
inactive: Potency [2] | outcome [7] | outcome [8] | Potency [3] | outcome [4] | Potency [5] | Potency [6]

Cc1ccc(Nc2ccc(O)c3c2C(=O)c2ccccc2C3=O)cc1
inactive: Potency [2] | outcome [7] | outcome [8] | Potency [3] | outcome [4] | Potency [5] | Potency [6]

C/C=C1\C(=O)C[C@H]2[C@@H]3CCC4=CC(=O)CC[C@]4(C)[C@H]3CC[C@]12C
inactive: Potency [2] | outcome [7] | outcome [8] | outcome [4] | Potency [6]
active: Potency [3] 55.5 µM | Potency [5] 21.4 µM

OC/C=C/c1ccccc1
inactive: Potency [2] | outcome [8] | Potency [3] | outcome [4] | Potency [5] | Potency [6]

COCc1ccc(COC)cc1
inactive: Potency [2] | outcome [7] | outcome [8] | outcome [4] | Potency [5] | Potency [6]
